# Data as given in PubChem BioAssay (NCATS).
# Records with an inconclusive call do not appear. Where a call stands in place of a potency, no number is given. Active and inactive are the calls of the source. The call rests on the fitted dose curve; in most records, active means well fitted curve in the direction sought with a large enough effect; inconclusive means small, poorly fitted or top-dose-only effect, or another doubt; inactive means no such curve, though single readings can be large; an effect the other way counts as inactive or inconclusive.
# Assays:
# [1] = Quantitative High-Throughput drug screen in 47 multiple myeloma cell lines against the NCATS MIPE library collection: H1112_PLB cell viability assay (AID 1918967; further: nearly all actives have a fitted effect of over 30% in size; further: potency means the concentration at half of the fitted maximal effect)
# Procedure, shortened: (§1)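 Luminescent ATP measurement with CellTiter-Glo gives viability, scaled between DMSO-only wells (100%) and media-only wells (0%). Cells, 500 per well, faced library compounds for 48 hours at 37C.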
# [2] = Quantitative High-Throughput drug screen in 47 multiple myeloma cell lines against the NCATS MIPE library collection: Karpas25_ECACC cell viability assay (AID 1918968; further: nearly all actives have a fitted effect of over 35% in size; further: potency means the concentration at half of the fitted maximal effect)
# Procedure, shortened: as §1
# [3] = Quantitative High-Throughput drug screen in 47 multiple myeloma cell lines against the NCATS MIPE library collection: KMS12BM_JCRB cell viability assay (AID 1918971); further: nearly all actives have a fitted effect of over 35% in size; further: potency means the concentration at half of the fitted maximal effect
# Procedure, shortened: (§2)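 Inhibition of cell viability is measured here. Each line was plated at 500 cells per well, treated with MIPE 4.0 drugs, kept 48 hours at 37C, then assayed for ATP content by CellTiter-Glo luminescence.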
# [4] = Quantitative High-Throughput drug screen in 47 multiple myeloma cell lines against the NCATS MIPE library collection: NCIH929_DSMZ cell viability assay (AID 1918978); further: nearly all actives have a fitted effect of over 35% in size; further: potency means the concentration at half of the fitted maximal effect
# Procedure, shortened: (§3)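 ATP-based luminescence (CellTiter-Glo, 5 min RT incubation) quantified surviving cells following two days' treatment with MIPE 4.0 agents at 37 °C, 5% CO2.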
# [5] = Quantitative High-Throughput drug screen in 47 multiple myeloma cell lines against the NCATS MIPE library collection: JJN3_DSMZ cell viability assay (AID 1918966; further: nearly all actives have a fitted effect of over 50% in size; further: potency means the concentration at half of the fitted maximal effect)
# Procedure, shortened: as §1
# [6] = Quantitative High-Throughput drug screen in 47 multiple myeloma cell lines against the NCATS MIPE library collection: KMS26_JCRB cell viability assay (AID 1918975); further: nearly all actives have a fitted effect of over 45% in size; further: potency means the concentration at half of the fitted maximal effect
# Procedure, shortened: as §2
# [7] = Quantitative High-Throughput drug screen in 47 multiple myeloma cell lines against the NCATS MIPE library collection: MMM1_PLB cell viability assay (AID 1918976); further: nearly all actives have a fitted effect of over 35% in size; further: potency means the concentration at half of the fitted maximal effect
# Procedure, shortened: as §3
# [8] = Quantitative High-Throughput drug screen in 47 multiple myeloma cell lines against the NCATS MIPE library collection: KMS34_JCRB cell viability assay (AID 1918985); further: nearly all actives have a fitted effect of over 40% in size; further: potency means the concentration at half of the fitted maximal effect
# Procedure, shortened: as §3
# [9] = Quantitative High-Throughput drug screen in 47 multiple myeloma cell lines against the NCATS MIPE library collection: KMS12PE_JCRB cell viability assay (AID 1918972); further: nearly all actives have a fitted effect of over 30% in size; further: potency means the concentration at half of the fitted maximal effect
# Procedure, shortened: as §2
# [10] = Quantitative High-Throughput drug screen in 47 multiple myeloma cell lines against the NCATS MIPE library collection: OCIMY1_PLB cell viability assay (AID 1918979); further: nearly all actives have a fitted effect of over 35% in size
# Procedure, shortened: as §3
# [11] = Quantitative High-Throughput drug screen in 47 multiple myeloma cell lines against the NCATS MIPE library collection: MM1R_ATCC cell viability assay (AID 1918981); further: nearly all actives have a fitted effect of over 35% in size; further: potency means the concentration at half of the fitted maximal effect
# Procedure, shortened: as §3
# [12] = Quantitative High-Throughput drug screen in 47 multiple myeloma cell lines against the NCATS MIPE library collection: KMS28PE_JCRB cell viability assay (AID 1918983); further: nearly all actives have a fitted effect of over 35% in size; further: potency means the concentration at half of the fitted maximal effect
# Procedure, shortened: as §3
# [13] = Quantitative High-Throughput drug screen in 47 multiple myeloma cell lines against the NCATS MIPE library collection: MM1S_ATCC cell viability assay (AID 1918980); further: nearly all actives have a fitted effect of over 45% in size; further: potency means the concentration at half of the fitted maximal effect
# Procedure, shortened: as §3
# [14] = Quantitative High-Throughput drug screen in 47 multiple myeloma cell lines against the NCATS MIPE library collection: LP1_DSMZ cell viability assay (AID 1918982); further: nearly all actives have a fitted effect of over 35% in size; further: potency means the concentration at half of the fitted maximal effect
# Procedure, shortened: as §3
# [15] = Quantitative High-Throughput drug screen in 47 multiple myeloma cell lines against the NCATS MIPE library collection: KMS27_JCRB cell viability assay (AID 1918970); settings: KMS27 myeloma cells, CellTiter-Glo ATP viability, 48 h; viability (% of DMSO): at 45.8 µM (top of the series); further: nearly all actives have a fitted effect of over 30% in size; further: potency means the concentration at half of the fitted maximal effect
# Procedure, shortened: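 Viability inhibition screen, 48 h compound exposure, luminescent ATP read-out.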
# [16] = Quantitative High-Throughput drug screen in 47 multiple myeloma cell lines against the NCATS MIPE library collection: MOLP8_DSMZ cell viability assay (AID 1918977); further: potency means the concentration at half of the fitted maximal effect; nearly all actives have a fitted effect of over 45% in size
# Procedure, shortened: as §3
# [17] = Quantitative High-Throughput drug screen in 47 multiple myeloma cell lines against the NCATS MIPE library collection: L363_DSMZ cell viability assay (AID 1918984); settings: L363 myeloma viability, CellTiter-Glo ATP luminescence, 48 h; viability (% of control): at 45.8 µM (top of the series); further: nearly all actives have a fitted effect of over 40% in size; further: potency means the concentration at half of the fitted maximal effect
# Procedure, shortened: as §3
# [18] = Quantitative High-Throughput drug screen in 47 multiple myeloma cell lines against the NCATS MIPE library collection: KMS20_JCRB cell viability assay (AID 1918973); further: potency means the concentration at half of the fitted maximal effect; nearly all actives have a fitted effect of over 45% in size
# Procedure, shortened: as §1
# [19] = Quantitative High-Throughput drug screen in 47 multiple myeloma cell lines against the NCATS MIPE library collection: KMS21BM_JCRB cell viability assay (AID 1918974); settings: ATP luminescence, 48 h; viability: at 45.8 µM (top of the series); further: potency means the concentration at half of the fitted maximal effect
# Procedure, shortened: as §1
smiles,measurement,setting,value
CCN1CCN(c2ccc(Nc3cc(N(C)C(=O)Nc4c(Cl)c(OC)cc(OC)c4Cl)ncn3)cc2)CC1,Potency,[1],inactive
same,Potency,[2],18.7 µM (active)
same,Potency,[3],16.6 µM (active)
same,Potency,[4],inactive
Cc1ccc(C(=O)N(CCCN)[C@@H](c2oc3cc(Cl)ccc3c(=O)c2Cc2ccccc2)C(C)C)cc1,Potency,[5],18.7 µM (active)
same,Potency,[6],26.4 µM (active)
same,Potency,[7],23.5 µM (active)
same,Potency,[4],8.33 µM (active)
same,Potency,[8],inactive
CNc1nc(Nc2ccc(C(=O)N3CCOCC3)cc2OC)ncc1Cl,Potency,[1],inactive
same,Potency,[2],inactive
same,Potency,[3],14.8 µM (active)
same,Potency,[9],inactive
same,Potency,[10],inactive
same,Potency,[11],5.9 µM (active)
same,Potency,[12],inactive
C[C@@H]1[C@H](O)[C@@H](C)C=CC=CC=CC=CC=CC=CC=C[C@H](O[C@@H]2O[C@H](C)[C@H](O)[C@H](N)[C@@H]2O)C[C@@H]2O[C@](O)(C[C@@H](O)C[C@@H](O)[C@H](O)CC[C@@H](O)C[C@@H](O)CC(=O)O[C@H]1C)C[C@H](O)[C@@H]2C(=O)O,Potency,[1],3.32 µM (active)
same,Potency,[2],3.32 µM (active)
same,Potency,[3],2.09 µM (active)
same,Potency,[4],inactive
same,Potency,[13],0.833 µM (active)
same,Potency,[12],inactive
same,Potency,[8],11.8 µM (active)
COc1nccc(-c2c(-c3ccc(F)cc3)ncn2C2CCNCC2)n1,Potency,[1],1.66 µM (active)
same,Potency,[2],inactive
same,Potency,[3],20.9 µM (active)
same,Potency,[9],inactive
same,Potency,[6],inactive
same,Potency,[7],13.2 µM (active)
same,Potency,[14],inactive
same,Potency,[12],13.2 µM (active)
CC(C)=CCCC(C)=CCCC(C)=CCCC(C)=CCCC(C)=CCCC(C)=CCCC(C)=CCCC(C)=CCCC(C)=CCO,Potency,[1],inactive
same,Potency,[2],inactive
same,Potency,[15],inactive
same,Potency,[3],inactive
same,Potency,[9],inactive
same,Potency,[6],inactive
same,Potency,[7],inactive
same,Potency,[16],9.35 µM (active)
same,Potency,[4],inactive
same,Potency,[10],inactive
same,Potency,[13],inactive
same,Potency,[11],inactive
same,Potency,[14],inactive
same,Potency,[12],inactive
same,Potency,[17],inactive
same,Potency,[8],inactive
CN[C@@H]1[C@@H](O)[C@@H](O[C@@H]2[C@@H](O)[C@H](O[C@H]3O[C@H](CN)[C@@H](O)[C@H](O)[C@@H]3O)[C@@H](N)C[C@@H]2NC(=O)[C@@H](O)CN)OC[C@]1(C)O,Potency,[5],inactive
same,Potency,[7],5.26 µM (active)
same,Potency,[11],inactive
same,Potency,[14],inactive
same,Potency,[12],inactive
COc1cc(F)c(C(C)C)cc1-c1ccc(C(F)(F)F)cc1CN1C(=O)O[C@H](c2cc(C(F)(F)F)cc(C(F)(F)F)c2)[C@@H]1C,Potency,[1],inactive
same,Potency,[2],inactive
same,Potency,[15],inactive
same,Potency,[3],3.32 µM (active)
same,Potency,[9],inactive
same,Potency,[6],inactive
same,Potency,[7],1.18 µM (active)
same,Potency,[4],inactive
same,Potency,[10],inactive
same,Potency,[11],0.296 µM (active)
same,Potency,[14],0.662 µM (active)
OC[C@H]1O[C@@H](O[C@H]2[C@@H](O)[C@@](O)(CO)O[C@@H]2CO)[C@H](O)[C@@H](O)[C@@H]1O,Potency,[1],inactive
same,Potency,[2],inactive
same,Potency,[15],inactive
same,Potency,[3],inactive
same,Potency,[9],inactive
same,Potency,[6],inactive
same,Potency,[7],3.72 µM (active)
same,Potency,[4],inactive
same,Potency,[10],inactive
same,Potency,[13],inactive
same,Potency,[11],inactive
same,Potency,[14],inactive
same,Potency,[12],inactive
same,Potency,[17],inactive
same,Potency,[8],inactive
CCCCCCCCCCCCCCCC(=O)O[C@H]1[C@@H](O)[C@@H](O)[C@@H]([C@H](NC(=O)[C@@H]2C[C@@H](CCC)CN2C)[C@H](C)Cl)O[C@@H]1SC,Potency,[1],18.7 µM (active)
same,Potency,[15],7.43 µM (active)
same,Potency,[3],4.69 µM (active)
same,Potency,[9],inactive
same,Potency,[6],inactive
same,Potency,[7],4.18 µM (active)
same,Potency,[4],2.96 µM (active)
same,Potency,[13],18.7 µM (active)
same,Potency,[11],inactive
same,Potency,[12],inactive
O=C(c1ccc(F)c(F)c1Nc1ccc(I)cc1F)N1CC(O)([C@H]2CCCCN2)C1,Potency,[1],16.6 µM (active)
same,Potency,[2],16.6 µM (active)
same,Potency,[15],0.264 µM (active)
same,Potency,[3],23.5 µM (active)
same,Potency,[18],0.372 µM (active)
same,Potency,[6],23.5 µM (active)
same,Potency,[4],14.8 µM (active)
same,Potency,[11],23.5 µM (active)
same,Potency,[12],18.7 µM (active)
same,Potency,[17],1.66 µM (active)
CCC(=O)OCC(=O)[C@@]1(OC(=O)CC)[C@@H](C)C[C@@H]2[C@H]3CCC4=CC(=O)C=C[C@]4(C)[C@@]3(F)[C@@H](O)C[C@@]21C,Potency,[1],inactive
same,Potency,[2],0.118 µM (active)
same,Potency,[15],4.18 µM (active)
same,Potency,[9],10.5 µM (active)
same,Potency,[19],2.64 µM (active)
same,Potency,[10],inactive
same,Potency,[17],1.05 µM (active)
N[C@@H](CC(=O)N1CCn2c(nnc2C(F)(F)F)C1)Cc1cc(F)c(F)cc1F,Potency,[1],inactive
same,Potency,[2],inactive
same,Potency,[15],inactive
same,Potency,[3],inactive
same,Potency,[9],inactive
same,Potency,[7],1.87 µM (active)
same,Potency,[4],inactive
same,Potency,[10],inactive
same,Potency,[13],26.4 µM (active)
same,Potency,[14],inactive
same,Potency,[12],9.35 µM (active)
